Consider 23 compounds from PubChem BioAssay.

Measured potencies and affinities stand elsewhere.

The nature of this experiment: rescue of polyQ-huntingtin neuronal dysfunction in worms, whole organism, C. elegans mechanosensory neurons, N-terminal huntingtin (AID 1599). Conditions: touch response, stronger effect = higher value.
`CC12CC3CC(C)(C1)CC(N)(C3)C2` showed a rescue above control of -2.96.

For the compound `S=c1nc[nH]c2nc[nH]c12`, the rescue above control is -8.7.

The compound `OC(Cn1cncn1)(Cn1cncn1)c1ccc(F)cc1F` yielded a rescue above control of -3.31.

As for `NCCc1ccc(O)c(O)c1`, the rescue above control amounted to 0.54.

On to `CN=C(NC#N)NCCSCc1nc[nH]c1C`, for which the rescue above control was -9.17.

As to `CC1COc2c(N3CCN(C)CC3)c(F)cc3c(=O)c(C(=O)O)cn1c23` (stereo not drawn), the rescue above control is -6.02.

`O=C(C1CCCCC1)N1CC(=O)N2CCc3ccccc3C2C1` (stereo not drawn) registered a rescue above control of -8.41.

`CCc1cc(C(N)=S)ccn1` returned a rescue above control of -3.77.

Turning to `CC1=C(/C=C/C(C)=C/C=C/C(C)=C/C(=O)O)C(C)(C)CCC1`, the rescue above control came out at 3.71.

Take `CCCCNc1cc(C(=O)O)cc(S(N)(=O)=O)c1Oc1ccccc1`: the rescue above control is -11.4.

The compound `O=c1[nH]cnc2[nH]ncc12` displayed a rescue above control of 2.94.

As for `O=C1c2c(O)ccc(O)c2C(=O)c2c(NCCNCCO)ccc(NCCNCCO)c21`, the rescue above control worked out at 0.

`O=C(O)c1cc(=O)c2c(OCC(O)COc3cccc4oc(C(=O)O)cc(=O)c34)cccc2o1` showed a rescue above control of 9.88.

`CC(C)C(=O)Nc1ccc([N+](=O)[O-])c(C(F)(F)F)c1`: the rescue above control was 0.

`CC(COc1ccccc1)N(CCCl)Cc1ccccc1` (stereo not drawn): the rescue above control worked out at 11.3.

`CC(=O)CC(c1ccccc1)c1c(O)c2ccccc2oc1=O` (stereo not drawn) yielded a rescue above control of -6.3.

Consider `NS(=O)(=O)c1cc2c(cc1Cl)NCNS2(=O)=O`, for which the rescue above control is 7.5.

For the compound `CS(=O)(=O)OCCCCOS(C)(=O)=O`, the rescue above control was -1.18.

The compound `NNCCc1ccccc1` yielded a rescue above control of -3.55.

Consider `CC1Cc2ccccc2N1NC(=O)c1ccc(Cl)c(S(N)(=O)=O)c1` (stereo not drawn), for which the rescue above control came to 19.

`CC(C)Cc1ccc(C(C)C(=O)O)cc1` (stereo not drawn) returned a rescue above control of 11.4.

`N[C@@H]1CONC1=O`: the rescue above control was -2.84.

Consider `CCN(Cc1ccncc1)C(=O)C(CO)c1ccccc1` (stereo not drawn), for which the rescue above control is -3.59.
